Assay outcomes as filed in PubChem.
Rows were chosen to be rich in hits. Some 1.5% of all compounds tested hit in one or more screens of this group.
IL1B cytotox: toxic to HUVEC cells under IL-1B stimulation; HUVEC cell count loss, Hoechst imaging, IL-1B stimulated; cell count reduction, % at 2 µM; hit rate 0.41% among 94,000; AID 845;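 active = cell count reduction more than 3 SD above the screen-wide mean, cut at about 70% in these data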;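 note: normalized per plate to untreated control cells as the no-loss baseline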
NFkB transloc inh: blocks IL-1B driven NFkB nuclear translocation in HUVEC cells; HUVEC IL-1B NFkB p65 nuclear translocation imaging; inhibition, % at 2 µM; hit rate 0.43% among 94,000;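 active = inhibition above about 30% together with a positive call from visual inspection of the well image, limit read from the data; inconclusive = inhibition above a set limit but visual check negative; inactive = inhibition not above a set limit, visual check negative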;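 note: nuclear over cytoplasmic p65 intensity ratio measured by imaging; 0% = IL-1B stimulated DMSO wells and 100% = unstimulated DMSO wells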
HUVEC tox TNFa: HUVEC cytotoxicity counter-screen, TNF alpha stimulated; HUVEC TNFalpha-stimulated, Hoechst cell count, imaging; cell count reduction, % at 2 µM; hit rate 0.17% among 93,000;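 active = cell count reduction exceeding the screen mean by over 5 SD, scaled to untreated wells per plate, cut at about 78% in these data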;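 note: cells counted after 24 h of TNF alpha exposure following the 1 h pretreatment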
IL1B NFkB pot: enhances IL-1B driven NFkB nuclear translocation. HUVEC IL-1B NFkB p65 nuclear translocation imaging. activation, % at 2 µM. hit rate 0.3% among 94,000. AID 819;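 active = activation above 40%, about the mean plus 3 SD, also judged a hit on visual image review; inconclusive = activation above 40% but not a hit on visual review; inactive = activation not above 40% and no visual hit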;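 note: percent activation is computed from the nuclear over cytoplasmic p65 intensity ratio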
VCAM1 TNFa inh: reduces TNF alpha induced VCAM1 expression in HUVEC. HUVEC TNFa-induced VCAM-1 immunofluorescence, high-content imaging. inhibition, % at 2 µM. hit rate 0.48% among 95,000. AID 802;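 active = inhibition above the batch mean plus 3 SD, with images confirmed as a hit by eye, cut at about 37% in these data; inconclusive = inhibition above that limit but hit not confirmed in images; inactive = inhibition not above that limit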;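 note: 0% = TNF-stimulated DMSO wells and 100% = unstimulated control wells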
* marks the source's active call; other numbers are inactive results; ? = inconclusive; / = not tested or not shown.

SMILES	IL1B cytotox	NFkB transloc inh	HUVEC tox TNFa	IL1B NFkB pot	VCAM1 TNFa inh
O=C1CC(N2CCN(Cc3ccc4c(c3)OCO4)CC2)C(=O)N1c1ccccc1 (configuration not stated)	14	9	26	-9	61*
OCCNCCCOc1ccc(Cl)cc1Br	-19	5	6	-5	-13
O=C(O)CC(c1ccc(Cl)cc1)n1cccc1 (configuration not stated)	-30	8	-8	-8	-9
CC1(C)Cc2c(C#N)c(SCC(=O)c3ccccc3)nc(N3CCOCC3)c2CO1	10	12	-20	-12	3
Cc1ccc2c(C(=O)CN3CCCCC3CCO)c(C)[nH]c2c1 (configuration not stated)	8	-17	-13	17	4
O=S(=O)(c1cccc(-n2cnnn2)c1)N1CCOCC1	-7	-8	100*	8	?
Cc1cc(C)n(-c2nc3ccccc3nc2Nc2ccc3[nH]c(=O)[nH]c3c2)n1	-100	-7	-14	7	2
COC(=O)C1=C(C)N=c2s/c(=C/c3cccs3)c(=O)n2C1c1ccc(F)cc1 (configuration not stated)	-27	3	/	-3	-19
COC(=O)c1cc(COC(=O)c2ccc(OC)c(S(=O)(=O)N3CCCC3)c2)oc1C	-7	-22	96*	22	64
CCc1nc(Nc2ccc3c(c2)OCCO3)c2oc3ccccc3c2n1	1	6	13	-6	9
COc1ccc(CNC(C)C2COc3ccccc3O2)c(OC)c1 (configuration not stated)	-20	4	-16	-4	5
CN(N)c1nc(-c2ccccc2)nnc1C(F)(F)F	86*	1	-31	-1	1
O=C/C(=C\Nc1ccc(Cl)cn1)c1nc2cc(Cl)ccc2o1	-8	-50	-10	50*	7
O=C(Nc1ccc2oc(-c3cccnc3)nc2c1)c1ccco1	-8	-10	5	10	17
COc1cc(OC)cc(-c2nnc(SCC(=O)Nc3cc(C)on3)o2)c1	6	-12	-2	12	12
CCn1c(SCc2cccc(C)c2)nnc1-c1ccc(C)cc1	-5	-2	-4	2	22
CN1Cc2cc(C(=O)c3cc(Cl)cc(CSc4ncccn4)c3O)cnc2NC1=O	24	17	66	-17	96*
COc1ccc(S(=O)(=O)Nc2nc3n(n2)C(c2ccc(Cl)cc2)CC(=O)N3)cc1 (configuration not stated)	-6	-15	2	15	39*
Cc1ccc(S(=O)(=O)Nc2nncs2)cc1	-30	-55	-6	55*	13
c1ccc(Cc2nnc(-c3ccccc3)o2)cc1	-11	?	4	-57	-6
COc1ccc(C=NCCC2(O)CC(C)N(C)CC2C)cc1 (configuration not stated)	-7	40*	2	-40	2
Cc1cccc2cc(CN(Cc3cccs3)C3(c4nnnn4C4CCCC4)CCCC3)c(=O)[nH]c12	-22	6	-32	-6	25
CCOc1cc(/C=C\[N+](=O)[O-])ccc1OCC(=O)Nc1ccccc1C	46	9	-2	-9	11
COc1ccc(C(=O)NC(C)(C)C)cc1S(=O)(=O)N1CCCC1	-9	-8	-18	8	-2
Nc1nc2c3ccccc3nc(Cc3ccccc3)n2n1	0	-26	-17	26	93*
SMILES	IL1B cytotox	NFkB transloc inh	HUVEC tox TNFa	IL1B NFkB pot	VCAM1 TNFa inh
S=c1[nH]nc(COc2ccc3c(c2)OCO3)n1-c1ccccc1	-7	-12	-8	12	97*
O=C(CN1CCSCC1)N1CCc2[nH]c3ccc(Br)cc3c2C1	18	-3	4	3	61*
CCc1ccc(NC(=O)c2ccccc2NC(=O)C2CCCO2)cc1 (configuration not stated)	10	4	14	-4	3
O=C(O)CCC(=O)N1CCN(c2ccccn2)CC1	22	-11	-12	11	1
CSc1nc2nc3c(c(=O)n2[nH]1)CCCC3	-7	-2	10	2	-12
Cc1noc2ncc(C(=O)c3cc(F)ccc3O)cc12	93*	-30	6	30	14
CC(C)CC(c1nnnn1Cc1ccccc1)N1CCC(C(N)=O)CC1 (configuration not stated)	-2	-58	6	58*	19
COc1ccc(CCNC(=O)Cn2cnc3c(cnn3-c3ccccc3Cl)c2=O)cc1OC	-22	-33	-24	33	-9
CC(=O)c1ccc(N2CCN(c3ccc(S(=O)(=O)N4CCN(C)CC4)cn3)CC2)cc1	/	/	-22	/	-7
CC1CCC2(CC1)N=C(N)Nc1nc3ccccc3n12 (configuration not stated)	0	8	11	-8	6
Cc1cccc(N(CC(=O)N/N=C/c2ccc(OCC(=O)NCc3ccco3)cc2)S(C)(=O)=O)c1C	-10	-14	44	14	78*
COc1ccc(CCNC(=O)C2CCN(C(=O)NC3CCCCC3)CC2)cc1	-8	39*	-15	-39	-15
O=C(CCCOc1ccc(Cl)cc1)Nc1nncs1	-14	-43	-28	43*	6
CCOC(=O)c1[nH]c2ccc(F)cc2c1NC(=O)CN1CCc2cc(OC)c(OC)cc2C1	5	-48	-36	48*	-3
Cc1cc(C)c(/C=N/NC(N)=O)c(C)c1/C=N/NC(N)=O	-23	0	44	0	69*
COC(=O)Nc1ccc(S(=O)(=O)Nc2ccccc2F)cc1	-34	5	-20	-5	15
COc1ccc(CSc2nc(C)cc(=O)[nH]2)cc1	-20	-5	-12	5	-7
O=[N+]([O-])c1nn(-c2ccc3c(c2)OCCO3)n(O)c1=NC1CCCCC1	1	-3	-1	1	7
Cc1ccc(Nc2nc(CSc3nnnn3-c3ccccc3)cs2)cc1	-15	-4	-9	4	-12
COCc1nnc(NS(=O)(=O)c2ccc(C)cc2)s1	2	-10	0	10	-12
O=C(c1ccc2ccccc2c1)N1CCN(c2ccc([N+](=O)[O-])c(N3CCOCC3)c2)CC1	-33	-45	1	45*	15
N#C/C(=C(/O)CN1C(=O)c2ccccc2C1=O)c1nc2ccccc2[nH]1	80*	-3	-4	3	2
OCCSc1ncnc2c1oc1ccccc12	-10	32*	-14	-32	-13
COc1ccc(CN2C(=O)[C@@H]3C(c4ccc(F)cc4)=NO[C@@H]3C2=O)cc1	12	4	/	-4	92*
N/C(=N\OS(=O)(=O)c1ccc(Br)cc1)c1ccncc1	-19	35*	7	-35	-8
COCCn1c(Cc2ccccc2)nnc1SCC(=O)NC(C)C	-39	-5	-19	5	8
COc1ccc(CCNC(=O)c2c(O)c3c([nH]c2=O)CCCC3)cc1	10	-10	-22	10	4
CN1CCN(C2=CC(=O)OC23CCCCC3)CC1	-8	-7	-1	7	1
